Screening results: PubChem, National Center for Advancing Translational Sciences (NCATS)
Compounds with a hit are over-represented: about 11% of the library has one in this group of screens.
KDM4E inh: qHTS Assay for Inhibitors of Human Jumonji Domain Containing 2E (JMJD2E). Potency, µM (top dose mostly 57.1 µM), hits mostly inhibitors. hit rate 1.6% among 230,000. JMJD2E catalytic domain, FDH-coupled NADH fluorescence (FDH is formaldehyde dehydrogenase). Lysine-specific demethylase 4E (Homo sapiens), B2RXH2; further: nearly all actives have a fitted effect of over 50% in size
Target sequence (B2RXH2 1-337 limits assumed): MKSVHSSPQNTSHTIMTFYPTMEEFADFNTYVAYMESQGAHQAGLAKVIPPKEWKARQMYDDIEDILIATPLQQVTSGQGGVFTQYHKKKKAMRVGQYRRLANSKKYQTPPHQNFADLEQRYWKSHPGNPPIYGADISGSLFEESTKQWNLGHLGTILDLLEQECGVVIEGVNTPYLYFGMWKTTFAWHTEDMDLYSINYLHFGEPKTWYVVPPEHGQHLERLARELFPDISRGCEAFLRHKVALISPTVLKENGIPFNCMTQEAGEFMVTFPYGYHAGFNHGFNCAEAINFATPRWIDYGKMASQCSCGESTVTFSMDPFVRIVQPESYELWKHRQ
HPGD block: qHTS Assay for Inhibitors of HPGD (15-Hydroxyprostaglandin Dehydrogenase) | AID 894, 2007 | hit rate 4.3% among 150,000 | purified HPGD, NADH fluorescence kinetic, PGE2 substrate | 15-hydroxyprostaglandin dehydrogenase [NAD(+)] (Homo sapiens), P15428 | Potency, µM, hits mostly inhibitors
Target sequence (P15428 whole entry, looked up): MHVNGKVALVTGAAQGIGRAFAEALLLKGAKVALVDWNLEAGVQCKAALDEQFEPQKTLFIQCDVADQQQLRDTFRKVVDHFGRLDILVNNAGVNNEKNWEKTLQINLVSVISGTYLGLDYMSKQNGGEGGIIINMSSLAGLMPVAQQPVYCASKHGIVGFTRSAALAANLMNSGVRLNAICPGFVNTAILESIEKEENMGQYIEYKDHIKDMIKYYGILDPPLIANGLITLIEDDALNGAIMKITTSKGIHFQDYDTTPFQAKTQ
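20 nM HPGD preincubated 15 min at room temperature with compound in 50 mM Tris-HCl pH 8, 0.01% Tween 20. Started with 1 mM NAD+ and 30 uM prostaglandin E2; NADH fluorescence (360/450 nm) read 5 times over 30-s intervals, last minus first.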
ALDH1A1 block: qHTS Assay for Inhibitors of Aldehyde Dehydrogenase 1 (ALDH1A1); Aldehyde dehydrogenase 1A1 (Homo sapiens), P00352; Purified ALDH1A1, NADH fluorescence, propionaldehyde substrate; Potency, µM (top dose mostly 75.3 µM), hits mostly inhibitors; hit rate 7.3% among 220,000
PNC inhibitor: High Content Assay for Compounds that inhibit the Assembly of the Perinucleolar Compartment; hit rate 3.1% among 140,000; activity change (PNC), negative = inhibition, % at 10 µM; PC3M PTB-GFP, PNC prevalence imaging, 16 h; stronger effect = lower value;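 active means readout at or below -70, meaning at least 70% loss of cells showing the perinucleolar compartment, a nuclear body marking cancer cells; inconclusive means readout between -30 and a set limit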
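PC3M cells stably expressing PTB-GFP, 750–1000 cells/well, treated 16 h at 37 °C with compound (23 nl of library stock), in duplicate. After paraformaldehyde fixation and Hoechst stain, imaged at 20x; PNC prevalence scored by image analysis.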
Each line names hits and unclear results; the compound was inactive in the other large screens; ! = a repeat was not active. Unless noted, the call rests on the fitted dose curve; in most records, active means well fitted inhibition curve with a large enough effect (not every such curve was filed as active); inconclusive means small, poorly fitted or top-dose-only effect, or another doubt; inactive means no such curve, though single readings can be large or run the other way.

CC(=O)N(CC(O)CN(C(C)=O)c1c(I)c(C(=O)NC[C@@H](O)CO)c(I)c(C(=O)NC[C@@H](O)CO)c1I)c1c(I)c(C(=O)NC[C@@H](O)CO)c(I)c(C(=O)NC[C@@H](O)CO)c1I	none (no result: PNC inhibitor)
CCc1nc(C)cn1S(=O)(=O)c1cc(C)c(OC)c(C)c1C	ALDH1A1 block 25µM
Cc1nn(Cc2ccccc2)c2c1C(c1ccc(Cl)cc1)C(C#N)=C(N)O2 (stereo not given)	HPGD block 1µM, ALDH1A1 block inconclusive, PNC inhibitor inconclusive
O=C(NCc1ccccc1)NC1CCCCC1	HPGD block inconclusive
COc1ccc(-c2nn3c(C4CCCCC4)nnc3s2)cc1OC	KDM4E inh inconclusive, HPGD block inconclusive, ALDH1A1 block 13µM
COc1ccccc1C(=O)C1Nc2ccccc2-c2nnc(SC)nc2O1 (stereo not given)	ALDH1A1 block 22.4µM, PNC inhibitor -103.7
CC(C)CN1CCC2(CC1)CCN(C(=O)c1cccc(F)c1)CC2	none (no result: KDM4E inh, PNC inhibitor)
NC(=O)CN(N=Nc1cccc([N+](=O)[O-])c1)c1cccc([N+](=O)[O-])c1	ALDH1A1 block 1.8µM (no result: HPGD block, PNC inhibitor)
O=C(c1ccco1)N1CCN(C(=O)C(Cc2ccccc2)NS(=O)(=O)c2cccs2)CC1 (stereo not given)	ALDH1A1 block 14µM
O=Nc1ccc(NOC(=O)c2ccccc2)cc1	ALDH1A1 block inconclusive
Cc1nnc(SCc2cn3ccsc3n2)n(N)c1=O	none
O=C1N[C@H](Cc2ccccc2)C(=O)N1Cc1cccc2ccccc12	none (no result: PNC inhibitor)
CC(=O)NS(=O)(=O)c1ccc(NC(=O)c2ccccc2F)cc1	none
Cc1ccc(C(=O)N/N=C(\CC(C)C)c2ccccc2)cc1	PNC inhibitor -105
Cc1cccc(OCCc2c(C)[nH]c(=S)[nH]c2=O)c1	ALDH1A1 block 17.8µM (no result: HPGD block, PNC inhibitor)
COC(=O)c1nc2n(n1)C(c1cccc(Cl)c1)C1=C(CCCC1=O)N2 (stereo not given)	HPGD block 16µM
COc1cccc(NC=C2C(=O)OC3(CCCCC3)OC2=O)c1	ALDH1A1 block 1.58µM
CC(C)c1ccc(/C=C/C(=O)N2CCCCCC2)cc1	HPGD block 14µM, ALDH1A1 block inconclusive, PNC inhibitor inconclusive
OC(CNCC(c1ccc(Cl)cc1Cl)c1c[nH]c2ccccc12)c1ccccc1 (stereo not given)	none (no result: HPGD block, PNC inhibitor)
CC(=O)c1sc(N/N=C2\CC3CCC2(C)C3(C)C)nc1C (stereo not given)	ALDH1A1 block inconclusive (no result: HPGD block, PNC inhibitor)
Cc1cc(C(F)(F)F)nc(SCCN2CCOCC2)c1C#N	ALDH1A1 block 22µM (no result: HPGD block, PNC inhibitor)
O=C(CCN1C(=O)c2ccccc2C1=O)Nc1ccc2c(c1)OCCO2	ALDH1A1 block inconclusive, PNC inhibitor -89
CC1CCN(C(=O)c2cc3ccccc3c(=O)o2)CC1	HPGD block 25µM
CCCCCSc1nnc2c(n1)OC(C)N(C(C)=O)c1ccccc1-2 (stereo not given)	PNC inhibitor inconclusive
Cc1ccc(Nc2ccc(C(=O)N3CCCC3)cn2)c(C)c1	HPGD block 2.2µM
Nc1ccc(Sc2nnnn2-c2ccccc2)c(Cl)c1	ALDH1A1 block 22µM, PNC inhibitor inconclusive
N[C@@H](Cn1ccc(=O)n(Cc2ccccc2C(=O)O)c1=O)C(=O)O	none (no result: PNC inhibitor)
CC(=O)c1cc2c(cc1NC(=O)CCn1cccc1)OCO2	KDM4E inh inconclusive, ALDH1A1 block 32µM
Cc1ccc(CN2CCN(Cc3cn[nH]c3-c3cccc(F)c3)CC2CCO)o1 (stereo not given)	none (no result: HPGD block, PNC inhibitor)
O=C(OC1CCS(=O)(=O)c2sccc21)c1ccccc1 (stereo not given)	ALDH1A1 block 22µM, PNC inhibitor inconclusive
O=[N+]([O-])c1ccc2cn(-c3ccccc3)nc2c1	none
COc1ccc2c(c1)CC/C(=C\C=C\c1ccccc1)C2=O	KDM4E inh inconclusive, ALDH1A1 block 28µM
Cc1ccc2nc(SCC(=O)NCc3cccs3)[nH]c2c1	none (no result: HPGD block, PNC inhibitor)
O=C(Cn1nnc(-c2cccs2)n1)NNC(=O)c1ccccc1Cl	none (no result: HPGD block, ALDH1A1 block, PNC inhibitor)
O=C(Cn1cccc1C(=O)c1ccccc1)NCc1cccc(Cl)c1	none (no result: HPGD block, PNC inhibitor)
O=C(Cn1cnc2c(nnn2Cc2ccccc2F)c1=O)NCC1CCCO1 (stereo not given)	HPGD block inconclusive, PNC inhibitor inconclusive
CCC/C=C(\CCC)C(NC(=O)c1ccco1)c1ccc(C(=O)OC)cc1 (stereo not given)	none (no result: PNC inhibitor)
CC(=O)N(CC(=O)O)c1ccccc1	none
CN(C)C=O	none (no result: KDM4E inh, PNC inhibitor)
O=c1cnnc(SCc2ccc([N+](=O)[O-])cc2)[nH]1	none (no result: HPGD block, PNC inhibitor)
Cn1c2c(c(=O)[nH]c1=O)C(c1cccc(O)c1)C1=C(N2)c2ccccc2C1=O (stereo not given)	KDM4E inh inconclusive (no result: HPGD block, PNC inhibitor)
CCOC(=O)/C(C#N)=C/c1ccc(SC)cc1	KDM4E inh inconclusive, ALDH1A1 block 18µM (no result: HPGD block, PNC inhibitor)
CC(C)=CCc1c(O)cc2oc(C)cc(=O)c2c1O	HPGD block 4.5µM (no result: PNC inhibitor)
O=C(c1ccncc1)N1CCC[C@@]2(CCN(Cc3cc(C(F)(F)F)cc(C(F)(F)F)c3)C2)C1	none (no result: KDM4E inh, PNC inhibitor)
O=S(=O)(c1ccc(Br)cc1)c1nc(-c2ccco2)oc1NCC1CCCO1 (stereo not given)	ALDH1A1 block 14µM (no result: HPGD block, PNC inhibitor)
COc1ccc(NC(=O)CC2SC(=Nc3ccccc3)NC2=O)c(OC)c1 (stereo not given)	PNC inhibitor inconclusive
COc1ccc([C@@H]2CC(=O)c3c(O)cc(O)cc3O2)cc1O	none (no result: PNC inhibitor)
CCNC(=O)COC(=O)CCC(=O)c1ccc(F)cc1	none (no result: HPGD block, ALDH1A1 block, PNC inhibitor)
Cc1cccnc1NC(=S)NCc1ccco1	ALDH1A1 block 13µM (no result: HPGD block, PNC inhibitor)
O=C(NCc1ccco1)c1cnn2c1NC(c1ccccc1)CC2C(F)(F)F (stereo not given)	HPGD block 28µM, PNC inhibitor inconclusive
CN1Cc2c(N3CCOCC3)nc(SCc3ccccc3)c(C#N)c2CC1(C)C	ALDH1A1 block inconclusive (no result: HPGD block)
COc1ccccc1NS(=O)(=O)c1cc(NC(C)=O)ccc1N1CCCCC1	ALDH1A1 block 8.9µM (no result: HPGD block, PNC inhibitor)
COc1ccc(NC(=O)N2CCc3nc(-c4ccccc4)c4c(c3C2)CO[C@@H](C)C4)cc1	none (no result: PNC inhibitor)
CC(C)OCCCNC(=O)C1CCC(CNS(=O)(=O)c2ccc(Cl)cc2)CC1 (stereo not given)	ALDH1A1 block inconclusive
CC(=O)OC[C@@H]1O[C@@H](O/N=C2/C[C@@H](O)[C@@H](O)[C@@H]3[C@@H]4C(=O)N(c5cccc(Oc6ccccc6)c5)C(=O)[C@H]4CC[C@@H]23)[C@H](OC(C)=O)[C@H](OC(C)=O)[C@@H]1OC(C)=O	none (no result: KDM4E inh, HPGD block, PNC inhibitor)
CCCC(C(=O)NC1CCCCC1)N(Cc1ccco1)C(=O)CNS(=O)(=O)c1ccccc1 (stereo not given)	ALDH1A1 block 10µM
Cc1ccc(NC(=O)CSCC(=O)Nc2ncc3c(n2)CC(c2ccco2)CC3=O)cc1 (stereo not given)	ALDH1A1 block 4µM, PNC inhibitor -85
CC(C)CN1CCN(Cc2cccn2-c2cccnc2)CC1CCO (stereo not given)	ALDH1A1 block 3.5µM (no result: HPGD block, PNC inhibitor)
O=C(CCl)NCCN1C(=O)S/C(=C\c2cccnc2)C1=O	ALDH1A1 block 1.6µM (no result: HPGD block, PNC inhibitor)
CCN(CC)S(=O)(=O)c1ccc(NC(=O)c2cccs2)cc1	none (no result: HPGD block, PNC inhibitor)
